A selection: hits, their analogues and other compounds. The true share with any hit is near 3.9%.
CF NFkB block: blocks PAF-induced NF-kB reporter in cystic fibrosis cells; KKLEB NF-kB-GFP reporter, GFP fluorescence overnight; inhibition, % at 5 µM; actives 0.86% (n = 360,000);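 active = at least 50% inhibition at 5 µM, scaled per plate between neutral and stimulator controls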;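 also: PAF is a Pseudomonas aeruginosa culture filtrate used as stimulus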
TROY signal inh: blocks TROY-dependent signaling in reporter cells; Q293 LMP1-TROYcd NF-kB luciferase reporter, 4 h; inhibition, % at 10 µM; actives 0.98% (n = 360,000); AID 1347056;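 active = compounds whose plate-normalised and pattern-corrected inhibition of the luciferase reporter signal at the single screening dose is 50% or more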
KKLEB cytotox: counter-screen for CF NF-kB inhibitors: cytotoxicity. KKLEB CF airway cells viability, ATPlite luminescence, overnight; active compounds read low; cells stimulated with P. aeruginosa culture filtrate. activity change (cytotoxicity), % at 5 µM. AID 602141. actives 0.36% (n = 360,000);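 active = corrected activity change at or below -50% at 5 µM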
HIF-2a inh: blocks HIF-2a reporter activity; 786-0 RCC cells HIF-2a reporter, luciferase luminescence, overnight; inhibition, % at 18.8 µM; actives 0.72% (n = 360,000);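 active = inhibition of the luminescence signal of 40% or more relative to plate controls, in a single-dose primary screen at 18.75 µM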
Peg3 prom inh: reduces Peg3 promoter-driven luciferase expression in HeLa. actives 1.7% (n = 360,000). HeLa PEG-Prom luciferase reporter, luminescence, overnight. AID 588405. inhibition, % at 20 µM;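 active = inhibition of at least 50% at 20 µM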
TWEAK Fn14 block: TWEAK-Fn14 signaling inhibition | inhibition, % at 10 µM | TWEAK-stimulated Fn14 reporter cells, luciferase luminescence, 8 h | actives 2% (n = 360,000); in the data active = inhibition above about 50%
Of the large screens only hits and unclear results are named; the others gave an inactive call; ! = not confirmed by another sample.

CCCOC(c1ccccc1)(c1ccc(C(F)(F)F)cc1)C(Oc1nc(C)cc(C)n1)C(=O)O (centres undefined)	TWEAK Fn14 block 61
O=C(c1cccs1)N1CCN(S(=O)(=O)Cc2ccccc2)CC1	none
COC(=O)C1=C(C(=O)OC)[C@@H]2N(Cc3ccccc3)c3ccccc3[C@@]23C[C@@H](C(=O)OC)N(C(C)=O)C3=N1	none
O=C(Nc1ccc(-n2ccc(C(F)(F)F)n2)cc1)Nc1cccc(Cl)c1	TWEAK Fn14 block 72.2
COc1ccc(NC(=O)/C(Cl)=C(/Cl)S(=O)(=O)Cc2ccc(C)cc2)cn1	CF NFkB block 87, TROY signal inh 86, KKLEB cytotox -71, HIF-2a inh 96, Peg3 prom inh 105, TWEAK Fn14 block 103
COc1cc(NC(=O)C2C3C=CC(C3)C2C(=O)O)ccc1NC(=O)c1ccccc1 (centres undefined)	none
CNC(=O)Nc1ccccc1C(=O)NCc1ccccc1	TWEAK Fn14 block 62.2
Cc1onc(-c2ccccc2Cl)c1C(=O)Nc1ccccc1C(=O)NC(C)C	none
CC(=O)Nc1cccc(-c2ccnc3c2CC(C(=O)NC(C)C)O3)c1 (centres undefined)	none
COc1cc2ccccc2nn1	none
CCc1ccc(OCc2nc(-c3ccccn3)no2)c(Br)c1	TWEAK Fn14 block 59
COc1ccc2sc(-c3ccc(S(C)(=O)=O)cc3)c(C#CCO)c2c1	TWEAK Fn14 block 77
Cc1ccc(-n2nc(C)c3cc(C(=O)O)sc32)cc1	TWEAK Fn14 block 86.3 (no result: TROY signal inh)
O=C(Nc1ccc(Oc2cccnc2)cc1)c1ccc([N+](=O)[O-])cc1	none
COCCN(C(=O)CNC(=O)c1ccco1)C(C(=O)NC1CCCC1)c1cccc(OC)c1 (centres undefined)	none
CCCNC(=O)CN(Cc1ccco1)S(=O)(=O)c1ccc(OCC)cc1	none
CCCNC(=O)C1(C)CCCN(Cc2csc(-c3ccccc3)n2)C1 (centres undefined)	none
Cc1ccc(C(=O)N2CCN(c3ccc(NC(=O)c4ccc5c(c4)OCCO5)cc3)CC2)cc1	TROY signal inh 57.5, TWEAK Fn14 block 75.6
O=S(=O)(c1ccccc1)c1cc(O)ccc1O	none
CCn1c(=O)c(C(=O)Nc2nc3ccccc3[nH]2)c(O)c2ccccc21	CF NFkB block 88.8, KKLEB cytotox -90.3
O=C(COc1ccc(Cl)cc1Cl)NN1C(=O)C2C3C=CC([C@@H]2C1=O)C31CC1 (some centres undefined)	none
NCc1ccc(S(N)(=O)=O)cc1	KKLEB cytotox -51
NC(=O)CC(NC(=O)Cc1ccc(Br)cc1)c1ccc(NC2CCCC2)c([N+](=O)[O-])c1 (centres undefined)	Peg3 prom inh 61
CC(=O)c1ccc(N/N=C(/C(N)=O)C2=NC(C)(C)Cc3ccccc32)cc1	Peg3 prom inh 77
O=C(NCCCCc1ccccc1)c1cccc(NC(=O)C2CCC2)c1	TWEAK Fn14 block 101.2
COC(=O)c1nn(-c2nc(-c3ccc(OC)c(OC)c3)cc(C(F)(F)F)n2)cc1[N+](=O)[O-]	none
N=P(N1CCOCC1)(N1CCOCC1)C12CC3CC(CC(C3)C1)C2	TWEAK Fn14 block 81.0 (no result: TROY signal inh)
O=[N+]([O-])c1ccc(-c2cnc(SCc3ccccc3Cl)[nH]2)cc1	none
O=C1C(=Cc2ccc(Cl)cc2)CCc2ccccc21	TROY signal inh 54, TWEAK Fn14 block 70
O=c1cc(Nc2ccc3c(c2)OCCO3)[nH]c(=O)n1Cc1ccc(F)cc1	TROY signal inh 50.6, TWEAK Fn14 block 69.5
CN(c1ccccc1)c1nccc(=O)[nH]1	none
O=C(Nc1cc(Sc2nc3ccccc3s2)cc([N+](=O)[O-])c1)c1ccccc1	TWEAK Fn14 block 63
c1ccc(N2CCN(c3nc4cc5c(cc4s3)OCO5)CC2)cc1	none
Cc1ccc(C)c(NC(=O)COC(=O)c2cc(=O)c3ccccc3o2)c1	none
Cn1cccc1C(=O)NNC(=O)COc1ccccc1F	none
COc1ccccc1CCC(=O)OCC(=O)Nc1ccc(C)c(S(=O)(=O)N2CCCCC2)c1	none
CCn1cc(C(=O)O)c(=O)c2cnc(N3CCN(C(=S)Nc4ccccc4C(F)(F)F)CC3)nc21	none
COc1ccc(-n2ncc3c(N4CCN(c5cc(C)ccc5C)CC4)ncnc32)cc1	none
CCOC(=O)C1(C)CCCN1C(=O)c1ccc(C)cc1 (centres undefined)	none
CCOc1ccc(Br)cc1S(=O)(=O)Nc1cccc(S(=O)(=O)N(C)c2ccccc2)c1	TROY signal inh 77
CC(C)c1ccc(NC(=O)Nc2nc(C(N)COCc3ccccc3)cs2)cc1 (centres undefined)	Peg3 prom inh 110
COCCn1c(C)cc(C2=NNC(=Nc3ccc(Cl)cc3Cl)SC2)c1C	none
CCCc1nc2oc3c(OC)ncnc3c2c2c1COC(C)(C)C2	none
N#Cc1cc(-c2ccccc2)nc(Oc2ccc(Cl)cc2)n1	TWEAK Fn14 block 50
COc1ccc(-n2c(COc3cccc(C)c3)n[nH]c2=S)cc1	none
Cc1cc(C)c2nc(NC(=O)c3ccc([N+](=O)[O-])o3)sc2c1	none
Cc1cc(C(=O)COc2cccnc2[N+](=O)[O-])c(C)n1-c1ccccc1	HIF-2a inh 74.3, Peg3 prom inh 72.5, TWEAK Fn14 block 90.4
O=S(=O)(Nc1ccc(F)cc1Cl)c1ccc(-c2cnc(C3CC3)o2)cc1	TROY signal inh 52.2
Cc1ccccc1NC(=O)N1CCCC(c2nc(-c3ccc(C(C)C)cc3)no2)C1 (centres undefined)	TROY signal inh 74, TWEAK Fn14 block 55
C=CCC[C@H](Cc1ccc(F)cc1)C(=O)OC[C@@H](Cc1c[nH]c2ccccc12)NC(=O)[C@H](CC=C)CC(=O)N(CCO)Cc1ccccc1	Peg3 prom inh 64, TWEAK Fn14 block 89
Cc1ccc(Cl)cc1N1CCN(C(=O)c2cc3c(=O)[nH]c4ccccc4c3n2C)CC1	Peg3 prom inh 56
CCS(=O)(=O)c1ccc(N)cc1	none
Nc1ccc(NC(=O)c2ccccc2)c2c1C(=O)c1ccccc1C2=O	CF NFkB block 61, KKLEB cytotox -53
Cc1cccc(C(=O)Nc2ccc3c(c2)ncn3C)c1	none
CCOC(=O)N1CCC(NC(=O)Cn2cccc2C(=O)c2ccccc2)CC1	none
C(=C\c1ccccc1)/CN1CCN(C(c2nnnn2-c2ccc3c(c2)OCCO3)C2CC2)CC1 (centres undefined)	TWEAK Fn14 block 58
COc1ccc(NC(=O)Nc2c(C)n(C)n(-c3ccccc3)c2=O)c(OC)c1	none
Cc1noc2ncnc(Sc3ccc(Cl)cc3)c12	Peg3 prom inh 101.7, TWEAK Fn14 block 65.2
NS(=O)(=O)c1ccc(N=Nc2ccc(O)c3ncccc23)cc1	Peg3 prom inh 56.4
CCOC(=O)C(C(=O)OCC)C(Nc1cccc(Br)c1)c1ccccc1 (centres undefined)	TWEAK Fn14 block 70.8
COc1ccc(OC)c(-n2c(N)c(C(=O)NCC3CCCO3)c3nc4ccccc4nc32)c1 (centres undefined)	none
O=C(CC(c1ccccc1)c1ccccc1O)NCc1ccco1 (centres undefined)	none
O=C(CSc1nnc(NC(=O)c2cccc(F)c2)s1)NC1CC1	none
Cc1nc(Nc2ccc(S(=O)(=O)N3CCCCC3C)cc2)c2nnn(Cc3ccccc3)c2n1 (centres undefined)	TWEAK Fn14 block 66
COc1ccc(C)c2sc(NC(=O)CCS(=O)(=O)c3ccccc3)nc12	Peg3 prom inh 78

Source: PubChem (Sanford-Burnham Center for Chemical Genomics)
